# Compound activity from PubChem.
# IL-1B inflam inh: blocks inflammasome-driven IL-1 beta release; THP-1 LPS/ATP IL-1B secretion, AlphaLISA, 16 h; active compounds read low; AID 743279; activity change, % at 57.5 µM; actives 4.7% (n = 360,000); in the data active means activity change below about -50%; inconclusive means mostly about -30% to -49%
#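 Secreted IL-1B measured by AlphaLISA bead assay after 16 h compound exposure of THP-1 cells; compounds (final up to 57.5 uM) added 1 h before LPS (250 ng/mL) and ATP (1.25 mM) stimulation; lower signal means less secretion.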
# HT1080 IDH1KD tx: HT-1080 IDH1 knockdown cell toxicity (counter line); Potency, µM (top dose mostly 46.1 µM), inactives show top-dose activity, negative = toxicity, hits mostly cytotoxic; actives 2% (n = 360,000); HT-1080 IDH1 knockdown viability, ATP luminescence, 48 h;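 further: potency means the concentration at half of the fitted maximal effect; 0% = DMSO wells and -100% = cell-free medium wells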
#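 HT-1080-IDH1KD cells (IDH1 knocked down), 750/well in RPMI with 5% FBS, treated with compound 48 h at 37 degrees C. Viability by CellTiter-Glo luminescence, normalised to DMSO and no-cell wells; concentration-response curves classed.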
# HT1080-NT tox: kills 2HG-producing HT-1080-NT fibrosarcoma cells | HT-1080-NT fibrosarcoma viability, CellTiter-Glo ATP luminescence, 48 h | Potency, µM (highest dose often 46.1 µM), without a hit: at the top dose activity, negative = less viability, usual class: cytotoxic | actives 1.6% (n = 360,000);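 further: NT is the 2HG producing partner of a matched IDH1 knockdown line; potency means the concentration at half of the fitted maximal effect; 0% = DMSO-treated cells and -100% = media-only wells without cells; nearly all actives have a fitted effect of over 55% in size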
#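 HT-1080-NT; 750 cells/well; 5% FBS RPMI; 48 h compound, 37 degrees C; CellTiter-Glo luminescence; curve fitting and curve-class assignment.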
# DT40 TDP1 CPT: DT40-hTDP1 cell growth loss with CPT; Potency, µM (titrated, usually from 46.2 µM), without a hit: at the highest dose activity change, negative = growth inhibition, usual class: inhibitors; chicken DT40 Tdp1-/-;hTDP1 cells + 20 nM CPT, ATP luminescence, 48 h; actives 12% (n = 420,000); further: potency means the concentration at half of the fitted maximal effect; nearly all actives have a fitted effect of over 55% in size
#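 Chicken DT40 Tdp1-/- cells stably complemented with human TDP1 were seeded at 400 cells/well in medium containing 20 nM camptothecin, exposed to pin-transferred compounds, and grown at 37 °C for at least 48 hr. Viability was read as ATP luminescence.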
# uPA generation: cell surface uPA generation inhibition; cell surface uPA generation assay, qHTS; Potency, µM (series often up to 38.3 µM), inactives show top-dose activity change, negative = inhibition, hits mostly inhibitors; actives 0.31% (n = 330,000); active means well fitted inhibition curve with a large enough effect; inconclusive means small, poorly fitted or top-dose-only effect; inactive means no such curve, though single readings can be large or run the other way; tested in mouse RAW 264.7 cells; further: potency means the concentration at half of the fitted maximal effect; nearly all actives have a fitted effect of over 55% in size
# DT40 TDP1 no CPT: qHTS for Inhibitors of human tyrosyl-DNA phosphodiesterase 1 (TDP1): qHTS in cells in absence of CPT; DT40 Tdp1-/- hTDP1 cells, no CPT, ATP luminescence, 48 h; Potency, µM (doses to about 46.2 µM), for inactives: at the top dose activity change, negative = growth inhibition, hits mostly inhibitors; actives 15% (n = 420,000); AID 686978, 2013; further: potency means the concentration at half of the fitted maximal effect; nearly all actives have a fitted effect of over 55% in size
#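 Chicken DT40 Tdp1-/- cells stably complemented with human TDP1 were seeded at 400 cells/well with DMSO in place of 20 nM camptothecin. After compound pinning, cells grew at least 48 hr at 37 °C; viability read by CellTiter-Glo luminescence.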
# * hit, by the source's call; ? = inconclusive; · = not tested or not shown; [ ] = remark or other dose. Sampled rows, rich in hits. Any-hit rate of the full collection: about 19%. Unless noted, the call rests on the fitted dose curve; in most records, active means well fitted curve in the direction sought with a large enough effect; inconclusive means small, poorly fitted or top-dose-only effect, or another doubt; inactive means no such curve, though single readings can be large; an effect the other way counts as inactive or inconclusive. Unless noted, on the % scale 0 is the no-effect control and ±100 the full control effect.
SMILES,IL-1B inflam inh,HT1080 IDH1KD tx,HT1080-NT tox,DT40 TDP1 CPT,uPA generation,DT40 TDP1 no CPT
CC(=O)Nc1cccc(CCc2nc3ccccc3[nH]2)c1,16,2%,2%,?,-7%,18µM*
O=C(CCNC(=O)N1CC(=O)Nc2ccccc21)NCc1ccccc1,16,5%,0%,3%,·,-2%
CCc1nc2c(OCc3cc(Cl)cc(Cl)c3)cccn2c1N(C)C(=O)c1ccc(OC)cc1,?,?,?,18µM*,·,16µM*
CCOc1ccc(N2CC(c3nc4ccccc4n3CCCOc3ccccc3OC)CC2=O)cc1 (configuration not stated),·,·,·,?,·,8.2µM*
O=C(CN1CCCc2ccccc21)N/N=C/c1ccccc1,18,-3%,-2%,?,1%,16µM*
O=C(c1ccc2c(c1)N(Cc1ccc(Cl)cc1)C(=O)c1ccccc1S2=O)N1CCC(Cc2ccccc2)CC1 (configuration not stated),·,·,·,12µM*,·,9.2µM*
O=C(O)CCCc1ccc2ccc3cccc4ccc1c2c34,10,-25%,-8%,2%,-3%,6%
CC(=O)N1CCN(CC(=O)Nc2cc(S(=O)(=O)N3CCOCC3)ccc2C)CC1,-13,-9%,-7%,5%,-4%,-16%
COc1cccc2cc(-c3nc(-c4cccs4)cs3)c(=O)oc12,58,-17%,-26%,?,2%,?
Cc1nn(-c2ccccc2)c2nc(C3CC3)cc(C(=O)Nc3ccc(F)cc3)c12,·,·,·,16µM*,·,21µM*
COc1cccc(CNCCO)c1OCc1ccccc1Cl,13,-12%,-3%,5%,1%,-3%
O=S(=O)(c1ccc(Oc2ccccc2)cc1)N1CCOCC1,0,-3%,-1%,-5%,·,-18%
CC[C@]1(c2cccc(C)c2)C(=O)N(C(=O)OC)N1C(=O)OC,-105*,12%,12%,5.2µM*,-13%,13µM*
CCc1ccc(CNC(=O)c2cc3c(=O)n(Cc4cccs4)ccc3nc2C)cc1,·,·,·,18µM*,·,23µM*
COc1ccc(OCC(=O)Nc2ccccc2C(=O)Nc2ccc(C(=O)O)cc2)cc1,9,-1%,0%,-1%,?,-10%
O=C(Nc1ccc2nc(SCC(=O)N3CCc4ccccc43)sc2c1)c1ccccc1,·,·,·,5.8µM*,·,2.3µM*
CCC(=O)N1CCc2cc(S(=O)(=O)N3CCN(c4ccccn4)CC3)ccc21,-5,-8%,-1%,?,5%,12µM*
CN(C)c1ccc(-c2nc3ccccn3c2Nc2ccc3c(c2)OCCO3)cc1,·,·,·,21µM*,·,?
Cc1ccn2c(Nc3ccc4c(c3)OCCO4)c(-c3ccc(C)o3)nc2c1,·,·,·,21µM*,·,?
CCOC(=O)C1CN(S(=O)(=O)c2ccc(C)cc2)CCN1S(=O)(=O)c1ccc(C)cc1 (configuration not stated),-11,-2%[9.24 µM],-6%,?,-3%,?
OC[C@@H]1CN(Cc2cccs2)C[C@H](n2cnc3c(NC4CCC4)ncnc32)O1,-2,0%,?,-7%,·,-17%
Cc1cccc(-c2ccc3[nH]c4c(c3c2)CCN2C[C@@H]([C@H](C)O)[C@@H](N(C)C(=O)NC3CCCCC3)C[C@@H]42)c1,-15,?,?,13µM*,·,?
COc1cc(CNCC(C)C)cc(Br)c1OCC(=O)Nc1ccccc1,-7,-26%,-23%,?,2%,?
COc1ccccc1CCNC(=O)c1ccc2c(c1)c(C)c(C)n2C,·,·,·,7.3µM*,·,7.3µM*
COCCn1c(C)cc(C(=O)COC(=O)c2ccc(Cl)c(S(N)(=O)=O)c2)c1C,0,-9%,-2%,?,-8%,?
SMILES,IL-1B inflam inh,HT1080 IDH1KD tx,HT1080-NT tox,DT40 TDP1 CPT,uPA generation,DT40 TDP1 no CPT
O=C(CSc1n[nH]c(-c2ccccc2)n1)c1ccccc1,9,3%,?,?,-15%,?
CC(C)C[C@@H]1Cc2[nH]c(=S)[nH]c(=O)c2[C@H](CCc2ccccc2)O1,10,0%,-6%,?,·,?
COc1ccc(NC(=O)CN2C(=O)CSc3ccc(S(=O)(=O)N(C)C)cc32)cc1OC,·,·,·,-14%,·,-17%
N/C(=C\c1ccccc1)c1ccncc1,·,·,·,-2%,·,?
COc1cc(S(=O)(=O)N2CCCCC2)ccc1NC(=O)c1ccccc1Cl,-14,-4%,-18%,16µM*,5%,16µM*
Cc1cccc(C2Nc3cccc4cccc(c34)N2)c1,9,0%,-14%,?,7%,?
CC(C)N(c1ccccc1)c1ccc(NC(=O)C2CCCO2)cc1 (configuration not stated),-9,-1%,14%,?,4%,16µM*
CC(C)=CCC/C(C)=C/CNC(=O)C[C@H]1C[C@H](C(=O)N2CCCCC2)[C@@]2(C)c3[nH]c4cc(CCC(=O)N(C)C)ccc4c3CCN2C1=O,-68*,-21%,-2%,7.3µM*,?,15µM*
O=C(CSC1=NCCS1)Nc1nc2ccccc2s1,-74*,?,-5%,?,-26%,?
COC(=O)c1c(NC(=O)COC(=O)CNC(=O)c2cccc(OC(F)F)c2)sc(C)c1C,19,5%,7%,-1%,·,41%
